ALR H2O2 inh: inhibitors of human sulfhydryl oxidase ALR; P55789; purified ALR, DTT oxidation, H2O2 HRP-luminol luminescence; inhibition, % (no concentration beside the values); actives 3.8% (n = 290,000); AID 485317;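 active = mean replicate inhibition above about 79%, with every replicate also reaching it, limit read from the data; inconclusive = only one of the two criteria met; inactive = mean below limit and not every replicate reaching it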
Target sequence (P55789 whole entry, looked up): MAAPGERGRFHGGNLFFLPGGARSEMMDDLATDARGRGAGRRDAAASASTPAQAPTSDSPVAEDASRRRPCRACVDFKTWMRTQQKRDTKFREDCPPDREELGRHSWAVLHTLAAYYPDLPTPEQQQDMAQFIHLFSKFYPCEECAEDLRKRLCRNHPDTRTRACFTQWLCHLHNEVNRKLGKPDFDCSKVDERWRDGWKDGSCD
HIF activator: HIF pathway transcriptional activation; U2OS HRE-luciferase reporter, luminescence; normalized: DMSO 0%, desferrioxamine 100%; activation, % at 7.5 µM (by protocol); actives 0.32% (n = 300,000); AID 1910;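 active = mean activation of at least 10% of the iron chelator positive control signal, with at least half of replicates also reaching 10%; inconclusive = mean and replicate majority disagree about reaching 10%; inactive = mean and most replicates under 10%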
SUMO Mot1 rescue: SUMOylation pathway inhibition by Mot1-301 growth rescue. growth rescue, % at 18.8 µM. actives 1% (n = 320,000). AID 2716. S. cerevisiae Mot1-301 growth rescue, ATP luminescence, 38.5C; percent above DMSO median, 100 means doubled;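 active = every valid replicate shows activation above 250% relative to neutral control wells; inactive = the rest, any valid replicate at or below 250%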
AI-2 QS mod: Vibrio harveyi AI-2 quorum sensing modulation; activity change, % at 7.5 µM; Vibrio harveyi JMH597 AI-2 luminescence/OD600 ratio, 9 h; hits give low values; strain lacks LuxN and CqsS sensors; 0 = neutral-control median; AID 2094; actives 0.4% (n = 300,000); in the data active = activity change below about -75%, passing the limit was not always enough; inconclusive = no clear call, values can overlap the other calls;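 note: luminescence divided by OD600 gain over 9 h not by final OD600 alone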
JMH597 growth rt: retest: inhibitors of Vibrio harveyi JMH597 growth | AID 2726 | OD600 absorbance, 9 h; lacks LuxN and CqsS sensors | shares compounds with AI-2 QS mod | growth inhibition, % at 7.5 µM | actives 1% (n = 750);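 active = every replicate shows growth inhibition above 50%; inconclusive = at least half, but not all, replicates pass that cutoff; inactive = fewer than half of replicates pass it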
BB721 const-QS lum: retest counter-screen: lowers luminescence of constitutive-QS Vibrio harveyi BB721; inhibition, % at 7.5 µM; shares compounds with AI-2 QS mod; actives 95% (n = 750); 9 h; AID 2727;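 active = inhibition above about 80% in every replicate, not just on average, limit read from the data; inconclusive = at least half of replicates past the limit, but not all; inactive = fewer than half of replicates past the limit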
BB721 growth: retest: inhibitors of Vibrio harveyi BB721 growth | AID 2728 | shares compounds with AI-2 QS mod | actives 3% (n = 750) | growth inhibition, % at 7.5 µM | OD600 absorbance, 9 h;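 active = every replicate shows growth inhibition above 50%; inconclusive = at least half but not all replicates above 50% inhibition; inactive = under half of replicates above 50% inhibition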
AI-2 QS JMH597: Vibrio harveyi AI-2 signaling luminescence modulation – JMH597 strain, confirmation | shares compounds with AI-2 QS mod | Vibrio harveyi JMH597 AI-2 quorum sensing luminescence, 9 h; luxN and CqsS knockout, AI-2 only | inhibition, % at 7.5 µM | actives 97% (n = 750);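 active = every replicate shows more than 75% inhibition of signal versus neutral control wells; inconclusive = half to three quarters of replicates exceed 75% inhibition; inactive = fewer than half of replicates exceed 75% inhibition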
Numbers stand for hits; – = inactive; ? = inconclusive; · = no result given. A selection: hits, their analogues and other compounds. The true share with any hit is near 4.8%.

SMILES	ALR H2O2 inh	HIF activator	SUMO Mot1 rescue	AI-2 QS mod	JMH597 growth rt	BB721 const-QS lum	BB721 growth	AI-2 QS JMH597
Cc1cccc2nc(CSc3nc4ccccc4[nH]3)cn12	–	–	–	?	–	96	–	97
O=C1CCc2cc(S(=O)(=O)NCCc3ccccc3)cc3c2N1CC3	–	–	–	–	·	·	·	·
O=C(CNC(=O)c1cccc(Br)c1)N/N=C/c1cccs1	–	–	–	-83.1	–	90.5	–	91.4
COc1cccc(NC(=O)CN(C)C(=O)c2cc3c(s2)CCC3)c1	–	–	–	–	·	·	·	·
O=C(COn1nnc2ccc(Cl)cc21)NCc1ccccc1	–	–	–	-89	–	96	–	97
COc1ccccc1-n1ccnc(SCC(=O)NCc2ccccc2)c1=O	·	–	–	–	·	·	·	·
O=C(COC(=O)Cc1ccc2c(c1)OCCO2)Nc1ccc(S(=O)(=O)N2CCCC2)cc1	–	–	–	-92	–	96	–	97
O=C(CN1C(=O)c2ccccc2S1(=O)=O)Nc1ccc(S(=O)(=O)N2CCCC2)cc1	–	–	–	-95	–	98	–	98
CCN(CC)S(=O)(=O)c1ccc(N2CCCC2)c(C(=O)OCC(=O)N2CCCC2)c1	–	–	–	–	·	·	·	·
Cc1cc(C(=O)OCC(=O)Nc2ccc(S(=O)(=O)N3CCOCC3)cc2)c(C)o1	–	–	–	-91	–	98	–	98
O=S1(=O)C=C(Oc2ccc3ccccc3c2)c2ccccc21	·	–	–	-83.2	–	94.8	–	96.0
O=S(=O)(c1cccs1)N1CCN(CC(O)COC2CCCc3ccccc32)CC1 (configuration not stated)	–	–	–	–	·	·	·	·
O=C(c1cc(COc2c(F)cccc2F)on1)N1CCc2ccccc2C1	–	–	–	?	–	87	–	91
CCOC(=O)Nc1ccc(Oc2ccccc2)cc1	–	–	–	-94.9	–	99.3	–	99.4
O=C(CCc1ccccc1)Nc1cc(Cl)ccc1O	–	–	–	-96.5	–	99.6	–	99.7
O=C(Nc1cnn(Cc2ccc(Cl)cc2)c1)c1cnccn1	–	–	–	-95.7	–	98.9	–	99.3
CC12CCC(=O)N1C(C(=O)Nc1ccc(SC(F)F)cc1)CS2 (configuration not stated)	–	–	–	-94.1	–	95.4	–	95.8
C[C@@H]1CN([C@@H](C)CO)C(=O)c2cccc(NS(C)(=O)=O)c2O[C@H]1CN(C)CC1CCCCC1	–	·	–	·	·	·	·	·
CC(C)c1ccc(NC(=O)C2CSC3(C)CCC(=O)N23)cc1 (configuration not stated)	–	–	–	-91.3	–	93.2	–	96.0
O=C(NCc1ccc(Cl)cc1)c1cc2ccccn2n1	–	–	–	-84	–	92	–	95
COc1cc(OC)cc(C(=O)N2CCN(S(=O)(=O)c3ccc(Cl)s3)CC2)c1	·	·	–	·	·	·	·	·
O=C1CSC(=S)N1/N=C/c1ccc(O)c(O)c1O	·	–	–	–	·	·	·	·
CC(C)OC(=O)c1ccc(NC(=O)CSc2nc3ncccc3[nH]2)cc1	98	–	–	-85	–	96	–	98
COC(=O)c1ccc(CN(C)S(=O)(=O)c2cccs2)cc1	–	–	–	·	·	·	·	·
O=C(Nc1ccc(Oc2ccc3ccccc3c2)cc1)c1ccco1	–	–	–	-96	–	99	102	99
SMILES	ALR H2O2 inh	HIF activator	SUMO Mot1 rescue	AI-2 QS mod	JMH597 growth rt	BB721 const-QS lum	BB721 growth	AI-2 QS JMH597
CCOc1ccc(OCC)c(NC(=O)C2CCN(S(=O)(=O)c3cccnc3)CC2)c1	·	·	–	–	·	·	·	·
Cc1nnc(SCC(=O)Nc2c(Cl)cccc2Cl)[nH]c1=O	–	–	–	–	·	·	·	·
C=C[C@]1(C)C[C@@H](OC(=O)CSCCN(CC)CC)[C@]2(C)C(C)CC[C@]3(CCC(=O)[C@H]32)[C@@H](C)[C@@H]1O (some centres not stated)	–	–	–	–	·	·	·	·
COc1cc(C(C)=O)ccc1OCC(O)Cn1nc(C)c(Br)c1C (configuration not stated)	–	–	–	–	·	·	·	·
CC(C)(C)NC(=O)Nc1nnc(SCC(=O)NC2CCCCC2)s1	·	–	–	–	·	·	·	·
Cc1ccc(-c2nc3ccccc3[nH]2)s1	–	–	–	–	·	·	·	·
CCCN(C(=O)CCNC(=O)Cn1cnc2ccccc2c1=O)c1cccc(C)c1	–	–	–	–	·	·	·	·
CC1=Nc2ccc(C)cc2/C1=C/c1c(N)n2nc(CC(=O)N3CCOCC3)sc2nc1=O	–	–	–	–	·	·	·	·
Clc1ccc(CON/C=N/c2ncnc3sccc23)cc1	·	–	–	-93.4	–	97.9	–	98.6
Cc1cc(C)cc(NS(=O)(=O)c2csc(C(N)=O)c2)c1	–	–	–	–	·	·	·	·
CCOC(=O)C1CCN(C(=O)c2cc(S(=O)(=O)N3CCc4ccccc43)ccc2OC)CC1	–	–	–	–	·	·	·	·
O=C(CSc1ccc(S(=O)(=O)N2CCOCC2)cn1)Nc1ccc(F)c(F)c1	·	·	–	·	·	·	·	·
COc1ccccc1N1C(=O)CC(N(O)c2ccccc2)C1=O (configuration not stated)	–	–	–	–	·	·	·	·
CCOC(=O)N1CCN(C(=O)COC(=O)Cc2ccc(Cl)cc2)CC1	–	–	–	–	·	·	·	·
CCc1nnc(NC(=O)CSc2ccc(-c3cccs3)nn2)s1	–	–	–	-88.6	–	96.8	–	97.9
Nn1c(Cc2ccc(F)cc2)n[nH]c1=S	–	–	–	–	·	·	·	·
CC(=O)c1ccc(NC(=O)CCc2ccc(C)o2)cc1	–	–	–	-88	–	95	–	96
O=C(O)c1cccc(NCc2ccncc2)c1	–	–	–	–	·	·	·	·
Cc1ccc(S(=O)(=O)N/N=C\C=C\c2ccccc2)cc1	–	–	–	-98.1	–	99.8	–	99.9
COc1ccc(CNc2ccc(C(=O)O)cc2)cc1	–	–	–	-95	–	99	–	99
CC(C)[C@H](NC(=O)c1ccc(Cl)cc1Cl)C(=O)NNC(=O)c1ccco1	–	·	–	·	·	·	·	·
Cn1c(C(=O)NCCc2c[nH]c3ccccc23)cc2sccc21	–	–	–	?	–	93	–	94
Nn1c(SCc2ccc([N+](=O)[O-])cc2)nc2ccccc2c1=O	–	–	–	-96.8	–	96.7	–	97.5
c1ccc(-c2ccc(-c3cnc4n3CCCCC4)cc2)cc1	·	–	–	-86	–	84	–	90
Cc1ccc(O)c(N/C=C/C(=O)c2ccc(F)cc2)c1	–	–	–	?	–	86	–	89
CCn1c(-c2cc(-c3ccc(C)cc3)nc3ccccc23)n[nH]c1=S	·	–	–	–	·	·	·	·
O=C(CN1C(=O)NC2(CCOc3ccccc32)C1=O)Nc1ccc(F)c(F)c1F (configuration not stated)	–	–	–	-79	–	87	–	91
O=C(O)c1ccc(NCc2cccc(Br)c2)cc1	–	–	–	-91	–	98	?	98
